Laboratory results as given in PubChem BioAssay (NCATS).
Inconclusive results are not listed. A call without a number means that no potency is given here. A number with no mark means an inactive call. The source made the active and inactive calls. The call rests on the fitted dose curve; in most records, active means well fitted inhibition curve with a large enough effect; inconclusive means small, poorly fitted or top-dose-only effect; inactive means no such curve, though single readings can be large or run the other way. Where a SMILES comes first, the peptide text is derived from it.

Test: Primary fluorescence-based thiol-reactive (MSTI) qHTS assay for identification of artifact compounds. (AID 1845221); further: nearly all actives have a fitted effect of over 65% in size;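 on activity change, negative = thiol reactive: thiol-reactive compounds lower the probe fluorescence signal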
Details: MSTI thiol-reactivity probe, 1 h; series mostly up to 53.8 µM
Source text: PI: Alexander Tropsha Ph.D.
UNC Eshelman School of Pharmacy
University of North Carolina, Chapel Hill, North Carolina
Hits from high-throughput screening (HTS) of chemical libraries are often false positives due to their interference with the assay detection technology. In response to this problem, we generated the largest publicly available library of chemical liabilities and developed a free webtool to predict HTS artifacts, both of which are described herein. More specifically, we generated, curated, and integrated HTS datasets for thiol reactivity, redox activity, and luciferase (firefly and nano) activity. Using these curated datasets, we developed and validated several Quantitative Structure-Interference Relationship (QSIR) models to predict nuisance behavior. […] These models were employed for virtual profiling of the National Center for Advancing Translational Science's (NCATS) in-house library, and 256 compounds for each assay were selected for the experimental validation of nuisance behavior. The BA for these external predictions ranged from 58 to 78% for compounds within the applicability domains of the models. […] The models developed in this study, along with aggregation models previously developed by our group (SCAM Detective) were implemented in "Liability Predictor," an online tool which may be used as part of chemical library design or for triaging HTS hits. Both the models and the curated datasets are publicly available at https://liability.mml.unc.edu/.
SEQUENCE No. (e.g., 1, 2, 3, etc.); […] (e.g., Cells, Incubation, Reagent, etc.); VALUE; DESCRIPTION.
1; Reagent; 4 uL; […].
2; Compounds and control; 16 nL; Kalypsis pin tool (Wako USA) equipped with a 1536-well pin head.
4; Detection; Fluorescence, ViewLux microplate reader, 525 nm excitation, 598 nm emission.
NOTES (numbers refer to Sequence numbers above)
1. Assays determining (E)-2-(4-mercaptostyryl)-1,3,3-trimethyl-3H-indol-1-ium (MSTI) reactivity were performed as previously described in the literature with modifications for the quick identification of compounds reacting with thiol. In brief, 4 uL of MSTI or positive control Acetyl-MSTI (final concentrations of 4 uM and 4 uM, respectively) in assay buffer (2% DMSO in 1X PBS pH 7.4) was dispensed into all wells of a 1536-well assay plate (solid-bottom black plate; Greiner Bio One, Monroe, NC).
2. A Wako Pin-tool (Wako Automation, Richmond, VA) was used to transfer 16 nL of compounds (consisting of 7-plates in qHTS format, final concentration range 18.3 nM to 114 uM) or control MLS001163887 (final concentration range 1.22 nM to 40 uM).
3. Plates were centrifuged (121xg, 15 seconds) and incubated for 1 hour at room temperature protected from light.
4. Samples were read for fluorescence (Ex/Em = 525(20)/598(25) nm) on a ViewLux CCD imager (PerkinElmer). Data were normalized to Acetyl-MSTI (0% activity) and MSTI (100% activity) and the resulting percent inhibition data were fitted to a 4-parameter Hill equation using NCATS in-house software.
Potency means the concentration at half of the fitted maximal effect.

SMILES	Potency	activity change, negative = thiol reactive
O=S(=O)(O)c1ccc(Nc2ncnc3c2ncn3[C@@H]2O[C@H](CO)[C@@H](O)[C@H]2O)cc1	inactive	–
C=C1C2CCC3CC2(CC(O)C2(O)C1CC(OC1OC(CO)C(O)C(O)C1O)C2(C)C)CC3(C)O (stereo not given)	5.19 µM (active)	–
OC[C@H]1O[C@@H](OCCc2ccccc2)[C@H](O)[C@@H](O)[C@@H]1O	11.9 µM (active)	–
CC1C2=CC(=O)OC2(O)CC2C1C(OC(=O)c1ccccc1)C(OC(=O)c1ccccc1)C1(O)C2(C)CCC(O)C1(C)C(=O)O (stereo not given)	inactive	–
C=CCC/C=C/C#CCCCCCCCC[C@H]1C(=O)O[C@H](C)[C@@H]1O	inactive	–
CC1(C(=O)O)CCCC2(C)C3CCC4CC3(CCC12)CC4C(=O)O (stereo not given)	inactive	–
C[C@@H]1O[C@@H](O[C@H]2[C@H](O)[C@@H](O)[C@H](OC[C@H]3O[C@@H](OC(=O)[C@]45CCC(C)(C)C[C@H]4C4=CCC6[C@@]7(C)C[C@@H](O)[C@H](O)[C@@](C)(CO)C7[C@H](O)C[C@@]6(C)[C@]4(C)CC5)[C@H](O)[C@@H](O)[C@@H]3O)O[C@@H]2CO)[C@H](O)[C@H](O)[C@H]1O (stereo not given in full)	–	224% [at 11.5 µM]
CC1(C(=O)O)CCCC2(C)C3CCC4CC3(CCC12)CC4(O)CO (stereo not given)	inactive	–
CC1(C)CC2C(O)C3=C(CC(C)(O)C2C1)C(=O)OC3 (stereo not given)	inactive	–
O=C(O)c1ccc(NC(=O)[C@H](CC2CCCC2)n2cnc(C(F)(F)F)c2)nc1	inactive	–
Cc1cccc(-c2nn3c(c2-c2ccnc4ccc(C(N)=O)cc24)CCC3)n1	inactive	–
COc1cccc(OC)c1-c1cc(C(=O)N[C@@H](CC(C)C)C(=O)O)nn1-c1ccnc2cc(Cl)ccc12	inactive	–
CC1CCCCCCCc2cc(O)cc(O)c2C(=O)O1 (stereo not given)	26.7 µM (active)	–
NC(=O)[C@@H]1CC[C@H](c2ccc(OCc3ccccc3F)cc2)N1	inactive	–
CNc1nc(C)nc(N[C@H]2CCC[C@@H](C(=O)NCc3ccc(C#N)cc3C(F)(F)F)C2)n1	inactive	–
CC1=C2CC(=O)C(C)CC/C=C(\C)CC2OC1=O (stereo not given)	inactive	–
CC(=O)NC(Cc1ccccc1)C(=O)NC(C(=O)O)C(C)C (stereo not drawn) (Ac-Phe-Val-OH; configuration not given here)	inactive	–
CC1=C2C[C@@]3(C)[C@@H](CCC[C@@H]3C)C[C@@]2(O)OC1=O	inactive	–
CCc1nnc(NS(=O)(=O)c2ccc(NC(=S)NC(=O)/C=C/c3ccc(F)cc3)cc2)s1	inactive	–
CC(=O)NC1CC(=O)C23C(=O)NC(Cc4c[nH]c5ccccc45)C2C(C)=C(C)C(O)C3/C=C/CC(C)/C=C(/C)C(O)C1O (stereo not given)	inactive	–

SMILES	Potency	activity change, negative = thiol reactive
CC(C)c1ccc2c(c1)C(O)CC1C(C)(CO)CCCC21C (stereo not given)	inactive	–
C=C1C(OC(C)=O)C(=O)C2C(C)(C)C(O)CCC2(C)C1CC(OC(C)=O)/C(C)=C/COC(C)=O (stereo not given)	inactive	–
Cc1oc(S(=O)(=O)N2CCCCC2)cc1NC(=O)Nc1ccccc1	inactive	–
O=C(/C=C/c1ccccc1)O[C@@H]1[C@@H](CO)O[C@@](CO)(O[C@H]2O[C@H](CO)[C@@H](O)[C@H](O)[C@H]2O)[C@H]1O	2.92 µM (active)	–
O=C(O)CC(CCc1ccccc1)OC1OC(CO)C(O)C(O)C1O (stereo not given)	5.21 µM (active)	–
COC(=O)C1=CO[C@@H](O[C@@H]2O[C@H](CO)[C@@H](O)[C@H](O)[C@H]2O)[C@@H]2[C@@H](CO)[C@@H](O)C(O)[C@H]12 (stereo not given in full)	inactive	–
O=C(CCCCC1CCCCC1)N1CCC(c2cnc[nH]2)CC1	inactive	–
C=C1C(OC(C)=O)CCC2(C)CCC(C(C)(C)O)CC12 (stereo not given)	inactive	–
CCCC/C=C\CCCCCc1cc(=O)c2ccccc2n1C	inactive	–
C[C@@H]1O[C@@H](O[C@H]2[C@H](OC(=O)[C@]34CCC(C)(C)C[C@H]3C3=CCC5[C@@]6(C)C[C@@H](O)[C@@H](O)[C@@](C)(CO)C6[C@H](O)C[C@@]5(C)[C@]3(C)CC4)OC[C@H](O)[C@@H]2O)[C@H](O)[C@H](O)[C@H]1O[C@@H]1OC[C@@H](O)[C@H](O[C@H]2O[C@H](C)[C@@H](O)[C@H](O)[C@@H]2O)[C@H]1O (stereo not given in full)	–	381% [at 11.5 µM]
C=C(C(=O)O)[C@@H]1CC[C@@]2(C)CCC[C@@](C)(O)[C@@H]2C1	inactive	–
O=C(O[C@@H]1O[C@H](CO)[C@@H](O)[C@H](O)[C@H]1O)c1ccccc1	23.8 µM (active)	–
CC1C2=CC(=O)OC2(O)CC2C1CCC1C(C)(C)CCC(O)C21C (stereo not given)	inactive	–
C/C=C(\C)C(=O)OC[C@H]1O[C@H](O[C@H]2O[C@H](CO)[C@@H](O)[C@H](O)[C@H]2O[C@@H]2O[C@H](CO)[C@@H](O)[C@H](O)[C@H]2O)[C@H](O[C@@H]2O[C@H](CO)[C@@H](O)[C@H](O)[C@H]2O)[C@@H](O)[C@@H]1O	inactive	–
CCN(CCN(C)C)C(=O)CNCc1cc(C(N)=O)ccn1	inactive	–
NCCCCN(Cc1nc2ccccc2[nH]1)[C@H]1CCCc2cccnc21	inactive	–
COc1ccc(OC2OC(CO[C@@H]3O[C@@H](C)[C@H](O)[C@@H](O)[C@H]3O)C(O)C(O)C2O)cc1OC (stereo not given in full)	2.32 µM (active)	–
CN1CCN(c2nc(-c3ccc(C(=O)NC4(C(=O)NCC#N)CCCCC4)cc3)cs2)CC1	inactive	–
CC1(O)CCC2C(C3C1CCC3(C)O)C2(C)C (stereo not given)	inactive	–
COC(=O)c1c(CC=C(C)C)c(OC2OC(CO)C(O)C(O)C2O)c2ccccc2c1OC1OC(CO)C(O)C(O)C1O (stereo not given)	inactive	–
